Sampled rows, rich in hits. Any-hit rate of the full collection: about 3.5%.
FBA Mtb inh: inhibits M. tuberculosis FBA enzyme. P9WQA3. purified M. tuberculosis FBA, fluorescence read-out. inhibition, % at 1 µM. 360,000 compounds, 2.3% hits; in the data active = inhibition above about 27%;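 also: 0% = vehicle and 100% = reference inhibitor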
GDH-TPI counter: GDH-TPI coupled enzyme inhibition counter-screen; GDH-TPI coupled enzyme counterscreen, NADH absorbance; inhibition, % at 4.8 µM; 360,000 compounds, 1.2% hits; in the data active = inhibition above about 30%;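 also: 0% = DMSO wells and 100% = wells lacking the enzyme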
Mtb UGM inh: blocks M. tuberculosis UGM enzyme; 320,000 compounds, 0.06% hits; inhibition, % at 10 µM; purified UGM, fluorescence polarization probe displacement; P9WIQ1; in the data active = inhibition above about 10%, passing the limit was not always enough
Rv3671c inh: Rv3671c (M. tuberculosis) protease inhibition; inhibition, % at 5.96 µM; 320,000 compounds, 0.048% hits; AID 2606; in the data active = inhibition above about 38%;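 also: extracellular domain of Rv3671c used as enzyme; 0% = enzyme with DMSO and 100% = no enzyme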
Target sequence (P9WHR9 whole entry, looked up, the tested form may be a part): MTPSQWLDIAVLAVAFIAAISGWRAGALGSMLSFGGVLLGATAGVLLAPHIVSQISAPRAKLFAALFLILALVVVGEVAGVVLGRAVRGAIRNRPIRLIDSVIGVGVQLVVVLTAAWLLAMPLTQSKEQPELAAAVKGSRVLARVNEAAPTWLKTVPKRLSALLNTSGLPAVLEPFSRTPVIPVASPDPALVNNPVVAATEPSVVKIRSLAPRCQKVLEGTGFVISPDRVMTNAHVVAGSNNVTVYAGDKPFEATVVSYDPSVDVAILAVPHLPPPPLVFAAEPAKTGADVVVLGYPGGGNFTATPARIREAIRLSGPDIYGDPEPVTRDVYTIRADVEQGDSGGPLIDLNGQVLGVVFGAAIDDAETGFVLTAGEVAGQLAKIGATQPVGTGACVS
Numbers without * were called inactive; · = no result shown; + = active, no number.

SMILES	FBA Mtb inh	GDH-TPI counter	Mtb UGM inh	Rv3671c inh
COc1ccc(CNc2nc3nc(C)c(Cl)c(C)n3n2)cc1	4	6	4	6
NS(=O)(=O)c1ccc(NC(=S)NC(=O)/C=C/c2ccco2)cc1	1	20	0	-3
CCC(=O)/C=C1/Sc2ccc(OC)cc2N1CCO	-7	12	-1	2
COCCN(C(=O)c1cc(Cl)ccn1)c1c(N)n(Cc2ccccc2)c(=O)[nH]c1=O	6	-2	·	0
O=C(Nc1cccc(F)c1)c1c(O)c2ccccc2[nH]c1=O	1	32*	0	0
CNC(=O)Oc1cccc(-c2cn3cc(Cl)ccc3n2)c1	6	11	·	0
COc1ccc(CC(=O)OCN2C(=O)c3ccccc3C2=O)cc1OC	-1	-5	2	-1
O=C(CN(C(=O)CCC(=O)Nc1nccs1)c1cccc(F)c1)NCCc1ccccc1	-2	13	0	0
COc1ccccc1/C=C/C=N/NC(=O)CCn1cnc2ccccc21	0	33*	-2	4
CC1CCC/C(=C\c2ccc(O)cc2)C1=O (stereo unspecified)	0	32*	1	-2
COc1ccc(OC)c(-c2cc(C(=O)N3CCCc4ccccc43)no2)c1	2	34*	0	-1
CCOC(=O)c1cc2c(=O)n3ccccc3nc2n(CCOC)c1=NC(=O)C(C)(C)C	+	-8	-2	3
CCCCc1ccc(N/C(N)=N/c2nc(C)cc(C)n2)cc1	0	-2	0	-6
C=CCOc1ccc(C2OC34CCCCC3C(C#N)(C#N)C2(C#N)C(=N)O4)cc1 (stereo unspecified)	58*	4	5	7
COc1ccc(OCC2c3cc(OC)c(OC)cc3CCN2C(=O)C(C)C)cc1 (stereo unspecified)	1	-6	·	·
O=C(O)c1cc(N/N=C/c2ccc(N3CCOCC3)cc2)ccc1Cl	2	69*	0	-1
O=C(Nc1ccc(S(=O)(=O)NC2=NCCCCC2)cc1)c1cc(S(=O)(=O)N2CCOCC2)ccc1F	2	0	-1	-5
COc1cccc(-c2csc(NC(=O)Oc3ccccc3)n2)c1	1	4	0	-1
O=C1N/C(=N\N=C\c2ccccn2)SC1Cc1cccc(SC(F)F)c1 (stereo unspecified)	0	47*	0	-3
COc1cc(/C=C2\SC(N3CCCCC3)=NC2=O)cc(OC)c1OC	0	33*	2	-2
COc1ccc(C(=O)NCC(C)(C)N2CCOCC2)cc1S(=O)(=O)N1CCCC1	-1	-3	-3	-7
COc1ccc2c(=O)c(-c3cnn(-c4ccccc4)c3)c(C)oc2c1	3	-7	0	-2
Cc1cccn2c(=O)c3cc(C#N)c(=NC(=O)c4ccccc4)n(Cc4ccco4)c3nc12	182*	16	3	-14
CC(C)Oc1cccc(-c2cc(C(=O)NN3CCOCC3)c3ccccc3n2)c1	-2	14	4	0
COc1cccc(-c2cc(=O)c3cc(NC(C)=O)ccc3[nH]2)c1	115*	18	0	-4
SMILES	FBA Mtb inh	GDH-TPI counter	Mtb UGM inh	Rv3671c inh
Nc1ccc(-c2nc3ccc(N)cc3o2)cc1	+	46*	-1	10
Cc1c(CC(=O)N[C@@H](C)C(=O)O)c(=O)oc2cc3c(cc12)CCC(C)(C)O3	+	26	-2	7
CCCNc1nc2nc3ccccn3c(=O)c2cc1C(=O)NCCN1CCOCC1	155*	4	0	-4
Cc1cccn2c(=O)c3cc(C#N)c(=N)n(Cc4cccnc4)c3nc12	4	10	·	·
Nc1ccc(C(=O)N/N=C\C=C\c2cccc([N+](=O)[O-])c2)cc1	-5	43*	0	-1
Cc1cnccc1CNC(=O)C1CCC(=O)N(Cc2ccc(Cl)cc2)C1 (stereo unspecified)	1	-4	-1	-5
C/C(=N/NC(=O)c1ccncc1)c1cc2ccc(O)cc2oc1=O	+	10	42*	9
N=c1c(C(=O)NC2CCCC2)cc2c(=O)n3ccccc3nc2n1Cc1ccccc1	146*	0	0	-4
CCc1cc(=O)oc2c3c(cc(OCC(=O)NCCC(=O)O)c12)OC(C)(C)CC3	177*	12	3	-4
Cc1cc(OCC(=O)N[C@@H](Cc2ccccc2)C(=O)O)c2c3c(c(=O)oc2c1)CCC3	137*	24	3	-6
Cc1ccc(S(=O)(=O)N(CC(=O)NCc2ccccn2)c2ccc(Cl)cc2)cc1	1	-5	-1	-6

Compound activity: PubChem, several laboratories
